Screens as filed in PubChem.
CYP2C19 inhib: blockers of cytochrome P450 2C19 activity – biochemical, luminescence, ADME assay, primary screen. P33261. CYP2C19 Supersomes, luciferin-H EGE luminescence, 30 min. inhibition, % at 5 µM. hit rate 21% among 96,000. AID 778, 2007;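 active = CYP2C19 inhibition above a set limit at 5 µM in the primary screen, cut at about 50% in these data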;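 also: plate controls were negative control wells for no effect and 2.5 mM tranylcypromine positive control for full effect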
sEH inhibitor: soluble epoxide hydrolase inhibitors, primary screen, biochemical, human sEH; inhibition, % at 2 µM; AID 707, 2007; hit rate 0.34% among 91,000; recombinant human sEH enzymatic activity assay; in the data active = inhibition above about 80%
CYP2C9 inhib: blockers of cytochrome P450 2C9 activity – biochemical, luminescence, ADME assay, primary screen; CYP2C9 Supersomes, luciferin-H conversion; hit rate 20% among 96,000; P11712; inhibition, % at 5 µM;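 active = blocking of liver enzyme CYP2C9 beyond about 50% at 5 µM, limit read from the data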
Target sequence (P11712 whole entry, looked up): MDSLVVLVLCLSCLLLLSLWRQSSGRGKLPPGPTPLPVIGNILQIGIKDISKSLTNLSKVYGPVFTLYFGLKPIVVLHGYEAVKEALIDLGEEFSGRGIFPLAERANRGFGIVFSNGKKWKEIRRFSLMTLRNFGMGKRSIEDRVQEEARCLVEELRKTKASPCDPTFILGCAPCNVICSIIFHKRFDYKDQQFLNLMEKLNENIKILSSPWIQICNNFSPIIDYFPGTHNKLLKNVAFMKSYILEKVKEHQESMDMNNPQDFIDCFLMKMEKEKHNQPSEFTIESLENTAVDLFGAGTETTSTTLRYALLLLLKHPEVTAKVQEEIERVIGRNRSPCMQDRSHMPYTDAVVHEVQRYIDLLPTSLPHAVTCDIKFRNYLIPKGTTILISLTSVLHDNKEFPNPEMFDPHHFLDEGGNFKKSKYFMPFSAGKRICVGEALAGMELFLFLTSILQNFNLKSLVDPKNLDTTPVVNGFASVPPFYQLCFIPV
CYP2C19 activ: human CYP2C19 activators, primary screen, biochemical, luminescence. Cytochrome P450 2C19 (Homo sapiens), P33261. recombinant CYP2C19, luciferin-H EGE luminescence; active compounds read high; 0 = fully inhibited enzyme, 1 = untreated enzyme. activation factor at 5 µM. 96,000 tested, under 10 active. AID 1025, 2008;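 active = activation factor of at least 2 at 5 µM in the primary screen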;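 also: 0 = wells with 2.5 mM tranylcypromine and 1 = vehicle-only wells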
sEH activator: soluble epoxide hydrolase activators, primary screen, biochemical, human sEH | purified human sEH enzymatic activity, activator screen | Bifunctional epoxide hydrolase 2 (Homo sapiens), P34913 | activation, % at 2 µM | hit rate 0.04% among 91,000; in the data active = activation above about 37%
CYP2C9 activ: human CYP2C9 activators, primary screen, biochemical, luminescence; activation factor at 5 µM; hit rate 1.4% among 96,000; Cytochrome P450 2C9 (Homo sapiens), P11712; AID 1024, 2008; recombinant CYP2C9, luciferin-H conversion; active compounds read high; factor 1 = untreated enzyme, 0 = blocked;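 active = activation factor of 2 or more for CYP2C9 at a 5 µM dose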;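 also: 0 = sulfaphenazole-blocked wells and 1 = vehicle-only wells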
Starred values were filed as active, the others as inactive; · = no result shown. Rows were chosen to be rich in hits. Some 27% of all compounds tested hit in one or more screens of this group.

SMILES	CYP2C19 inhib	sEH inhibitor	CYP2C9 inhib	CYP2C19 activ	sEH activator	CYP2C9 activ
C=CCn1c(=O)c2ccccc2n2c(SCc3csc(-c4ccccc4)n3)nnc12	29	·	25	0.7	·	0.7
CCCS(=O)(=O)N1CCN(S(=O)(=O)c2ccccc2)CC1	61*	-2	56*	0.4	1	0.4
O=C(Nc1nc(-c2ccc3c(c2)OCO3)cs1)C1CC1	33	·	48	0.7	·	0.5
Cc1ccc(S(=O)(=O)NC(C)C(=O)Nc2ccc(C(N)=O)cc2)cc1 (centres undefined)	11	0	23	0.9	3	0.8
COc1ccc2nc3c(cc2c1)c(NC(=O)c1cccs1)nn3CC(C)C	78*	-20	93*	0.2	18	0.1
O=C(OCC(=O)c1c[nH]c2ccccc12)c1ccc(Br)o1	66*	-12	22	0.3	12	0.8
CCc1nnc(NC(=O)C2c3ccccc3Oc3ccccc32)s1	·	-6	·	·	10	·
Cn1nc(-c2ccc(OCC(=O)Nc3cccnc3)cc2)c2ccccc2c1=O	8	2	71*	0.9	-3	0.3
CCOC(=O)C1CCCN(C(=O)c2ccccc2SCCOC)C1 (centres undefined)	61*	6	68*	0.4	-2	0.3
Cc1ccc(SCC(=O)Nc2cccc(C(=O)NC(C)(C)C)c2)cc1	27	2	58*	0.7	1	0.4
COc1ccccc1NC(=O)c1ccc(COc2ccccc2OC)o1	58*	-1	-185	0.4	2	2.8*
CC(C)NC(=O)Cn1cnc2c1c(=O)n(C)c(=O)n2C	-18	-8	-15	1.2	8	1.1
C=CCn1c(NC(C)c2cc(Cl)ccc2O)nc2ccccc21 (centres undefined)	68*	5	46	0.3	-3	0.5
Cc1c(C(=O)N2CCCCC2)sc(NC(=O)C2CC2)c1C#N	54*	6	56*	0.5	-7	0.4
Cc1cccc(C)c1OCC(=O)Nc1cccc(-c2nnc(-c3ccccc3)o2)c1	55*	15	90*	0.5	-14	0.1
CC(C)CCn1nnnc1C(c1ccc(F)cc1)N1CCC(C(N)=O)CC1 (centres undefined)	-1	·	28	1	·	0.7
CC(NC(=O)CC1Nc2ccccc2NC1=O)c1ccccc1 (centres undefined)	14	·	-53	0.9	·	1.5
CCCCNC(=O)c1sc(=S)n2c1[nH]c(=O)c1ccccc12	18	-4	94*	0.8	1	0.1
COCCn1c(SCC(=O)Nc2sccc2C(N)=O)nc2cc(Cl)ccc2c1=O	45	-4	60*	0.5	5	0.4
CCOC(=O)Cc1csc(NC(=O)CSc2nnc(-c3ccc(OC)cc3)n2C)n1	30	-14	59*	0.7	13	0.4
O=C(Nc1nc2n(n1)C(c1ccc(Cl)cc1)CC(c1ccc(Cl)cc1)N2)c1ccco1 (centres undefined)	71*	-6	82*	0.3	4	0.2
CC1CCc2ccccc2N1C(=O)c1cccs1 (centres undefined)	22	1	28	0.8	2	0.7
CN1CC(=O)NC1=NC(=O)c1ccc(Cl)c(S(=O)(=O)N2CCCCCC2)c1	16	3	25	0.8	-4	0.8
Cn1c(N)c(C(=O)COC(=O)C2(c3ccc(Cl)cc3)CCCC2)c(=O)n(C)c1=O	58*	6	-13	0.4	-6	1.1
Cc1noc(C)c1S(=O)(=O)N1CCCCC1	12	-14	32	0.9	10	0.7
SMILES	CYP2C19 inhib	sEH inhibitor	CYP2C9 inhib	CYP2C19 activ	sEH activator	CYP2C9 activ
COc1ccc(/C=C2\CCc3ccccc3C2=O)cc1OC	30	-8	53*	0.7	8	0.5
CC1(C)NC(=O)N(CC(O)COc2ccccc2C(=O)Nc2ccccc2)C1=O (centres undefined)	28	·	33	0.7	·	0.7
O=C(c1ccco1)n1c(=S)nc2ccccn21	72*	1	28	0.3	-3	0.7
Cc1nc(C)c(-c2csc(NCc3ccccc3)n2)s1	83*	·	17	0.2	·	0.8
CCOc1ccc(C(Nc2ccc(C)cc2)P2(=O)OCCC(C)O2)cc1 (centres undefined)	54*	3	58*	0.5	-1	0.4
Cc1ccc(Sc2nc(-c3ccccc3)ccc2C#N)cc1	-1	-9	19	1	10	0.8
O=c1c2ccc(Cl)cc2[nH]c(=S)n1Cc1cccnc1	56*	7	44	0.4	-9	0.6
COc1ccc(CN(C(=O)c2ccc3c(c2)OCCO3)C(C(=O)NC2CCCCC2)c2ccc3ncccc3c2)cc1 (centres undefined)	62*	11	27	0.4	-8	0.7
COC(=O)CCC(=O)N1CCc2cc(S(=O)(=O)N3CCN(c4ccccc4Cl)CC3)ccc21	32	-19	59*	0.7	20	0.4
Cc1ccc(S(=O)(=O)N(C)c2ccc(OCC(=O)O)cc2)cc1	-1	-8	34	1	7	0.7
CC(C)c1nnc(SCC(=O)Nc2ccc3c(c2)OCO3)n1C	·	1	·	·	5	·
Cc1c(C(=O)N2CCCC2)sc(NC(=O)c2ccccc2)c1C#N	·	5	·	·	-5	·
CCOC(=O)c1cccnc1SCC(=O)N(C)c1ccccc1	39	·	41	0.6	·	0.6
O=C(NCc1ccco1)c1cccc2ccccc12	24	-8	-203	0.8	8	3*
COc1cc(C2Nc3ccc4ncccc4c3C3=C2C(=O)CCC3)ccc1O (centres undefined)	91*	·	66*	0.1	·	0.3
CCOC(=O)C(C(=O)OCC)C(Nc1ccc(Br)cc1)c1ccccc1 (centres undefined)	15	-13	-12	0.9	13	1.1
O=C(Nc1ccc(Cl)cc1C(=O)N1CCOCC1)c1ccco1	-9	43	2	1.1	-40	1
CNc1nnc(-c2cc3ccccc3oc2=O)s1	16	-15	12	0.8	14	0.9
CCOc1ccc(S(=O)(=O)Nc2ccccc2SC)cc1	67*	-8	-90	0.3	10	1.9
CCc1nnc(NC(=O)C2CCCN2C(=O)NC2CCCCC2)s1 (centres undefined)	-2	-2	6	1	0	0.9
COc1ccc(OC)c(S(=O)(=O)Nc2ccc3oc4c(c3c2)C(=O)CCC4)c1	57*	-10	94*	0.4	12	0.1
